Source: PubChem BioAssay (National Center for Advancing Translational Sciences (NCATS))
The sample as a whole holds a higher share of hits than the screen did.
PNC inhibitor: perinucleolar compartment assembly inhibition; PC3M PTB-GFP, PNC prevalence imaging, 16 h; active compounds read low; activity change (PNC), negative = inhibition, % at 10 µM; 140,000 compounds, 3.1% hits;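 active = readout at or below -70, meaning at least 70% loss of cells showing the perinucleolar compartment, a nuclear body marking cancer cells; inconclusive = readout between -30 and a set limit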
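PC3M cells stably expressing PTB-GFP, 750–1000 cells/well, treated 16 h at 37 °C with compound (23 nl of library stock), in duplicate. After paraformaldehyde fixation and Hoechst stain, imaged at 20x; PNC prevalence scored by image analysis.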
IMPase Li cell: membrane-permeable IMPase blocker, potentiated with lithium; CHO-M1 cells, IP1 TR-FRET (IP-One), carbachol + lithium; 210,000 compounds, 0.35% hits; Potency, µM (top dose mostly 59.4 µM), most hits filed as inhibitors;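 note: IP1 builds up when IMPase is blocked and the TR-FRET signal falls; nearly all actives have a fitted effect of over 50% in size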
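Test compounds were applied to CHO-M1 cells previously cultured for 16–30 h at 2000 per well. A small lithium amount accompanied them; after 30 min at 37C, IP1 was quantified by TR-FRET.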
IMPase inh: membrane-permeable compound that blocks inositol monophosphatase; P97697; CHO-M1 cells, IP1 accumulation, HTRF TR-FRET ratio; inhibition (IP1 accumulation), % at 46.1 µM; 120,000 tested, under 10 active; active = well fitted curve in the direction sought with a large enough effect in the signal ratio, not every such curve was filed as active; inconclusive = small, poorly fitted or top-dose-only effect, or a change in a side signal; inactive = no such curve, though single readings can be large or run the other way; the % refers to the signal ratio;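 note: cells stimulated with carbachol in lithium chloride buffer; higher means more IMPase inhibition seen as more IP1 and lower FRET ratio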
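Measured: the HTRF emission ratio (665/620 nm) plus the 620 nm donor channel, each fitted to the Hill equation to give AC50. Cells were CHO-M1 given compounds up to 46 uM and a 30 min carbachol stimulation at 37C.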
12-hLO inh: inhibitors of human 12-lipoxygenase (ALOX12); P18054; purified 12-hLO, xylenol orange hydroperoxide absorbance; Potency, µM (titrated, usually from 57.1 µM), actives largely listed as inhibitors; 150,000 compounds, 0.12% hits; AID 1452; note: nearly all actives have a fitted effect of over 55% in size
Target sequence (P18054 whole entry, looked up): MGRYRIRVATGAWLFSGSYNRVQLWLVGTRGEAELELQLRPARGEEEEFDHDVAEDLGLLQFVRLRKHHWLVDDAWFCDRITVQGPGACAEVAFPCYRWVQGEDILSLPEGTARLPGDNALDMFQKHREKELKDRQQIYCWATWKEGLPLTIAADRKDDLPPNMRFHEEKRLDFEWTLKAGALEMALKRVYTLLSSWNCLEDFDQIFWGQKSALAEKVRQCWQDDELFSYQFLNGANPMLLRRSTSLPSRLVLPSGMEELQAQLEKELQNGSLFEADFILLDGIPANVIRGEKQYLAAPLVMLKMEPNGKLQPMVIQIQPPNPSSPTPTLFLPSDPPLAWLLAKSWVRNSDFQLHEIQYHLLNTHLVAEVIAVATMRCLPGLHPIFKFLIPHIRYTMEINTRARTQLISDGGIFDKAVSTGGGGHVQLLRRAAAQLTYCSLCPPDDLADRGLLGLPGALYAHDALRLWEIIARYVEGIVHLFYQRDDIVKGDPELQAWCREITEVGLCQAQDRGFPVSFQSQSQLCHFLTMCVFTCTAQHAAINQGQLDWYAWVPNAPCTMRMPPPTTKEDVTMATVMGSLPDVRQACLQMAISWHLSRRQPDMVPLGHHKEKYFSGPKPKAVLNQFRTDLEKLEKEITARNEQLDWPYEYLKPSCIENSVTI
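Hydroperoxide formation by human 12-lipoxygenase from 40 uM arachidonic acid was followed colorimetrically via ferric-xylenol orange complex, using the 573/405 nm absorbance ratio. Enzyme concentration was 150 nM, with 30 min reaction at room temperature.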
Hits are given with their value; . = inactive; ? = inconclusive; / = no result given; [ ] = another dose, or the depositor's remark. Unless noted, calls come from the whole dose curve; as a rule, active = well fitted curve in the direction sought with a large enough effect; inconclusive = small, poorly fitted or top-dose-only effect, or another doubt; inactive = no such curve, though single readings can be large; an effect the other way counts as inactive or inconclusive.

SMILES	PNC inhibitor	IMPase Li cell	IMPase inh	12-hLO inh
Cc1ccccc1-c1cc(C(=O)Nc2nc3c(s2)CCCC3)c2ccccc2n1	-100	.	.	.
Cc1cnc(CNc2ncnc3ccc(-c4cccc(NS(C)(=O)=O)c4)cc23)cn1	/	.	/	/
N#Cc1c(-c2ccccc2)nc(SCC(=O)Nc2nnc(C(F)(F)F)s2)[nH]c1=O	/	11µM	/	/
COc1ccccc1N=C1SC(C(=O)Nc2ccc(F)cc2)CC(=O)N1C (stereo unspecified)	-100	.	.	.
Cc1nn(-c2ccccc2)c(C)c1/C=N/NC(=O)c1cc(C(C)(C)C)[nH]n1	-82.6	.	.	.
O=c1oc(-c2cccnc2)nc2ccccc12	.	.	.	.
O=C(COC(=O)C1CC2C=CC1C2)Nc1cccc(S(=O)(=O)N2CCCCC2)c1 (stereo unspecified)	.	.	.	.
O=C(N/N=C/c1c(Nc2cccc(C(F)(F)F)c2)nc2ccccn2c1=O)c1ccccc1	.	.	.	.
Cc1cc(-n2c(C)cc(C(=O)CN3C(=O)NC4(CCCC4)C3=O)c2C)no1	-117	.	.	.
Cc1nc(NC(C)(C)CO)c([N+](=O)[O-])cc1[N+](=O)[O-]	-119.0	.	/	.
CCOc1ccc(C(=O)NC(=S)Nc2ccc(N3CCC(C)CC3)cc2)cc1[N+](=O)[O-]	-118.9	.	.	.
COCC(=O)Nc1ccc(N(C)C)cc1	-80.9	.	.	.
O=C(OCC(=O)N1CCc2ccccc21)c1c2c(nc3ccccc13)CCCC2	-110	/	.	.
O=C1CC(c2nnc(Cc3cccc(Cl)c3)o2)CN1c1ccccc1 (stereo unspecified)	/	/	.	/
COc1cccc(C(=O)CSc2nc3ccccc3n2CC(=O)N(C(C)C)C(C)C)c1	-100	.	.	.
O=C(N/N=C/c1c(Nc2cccc(C(F)(F)F)c2)nc2ccccn2c1=O)c1ccccc1[N+](=O)[O-]	-113	.	.	.
Cc1ccc(S(=O)(=O)N/N=C\c2ccc([N+](=O)[O-])o2)cc1	-112.1	.	.	.
C=C(C)Cn1c(SCC)nc2ccccc2c1=O	.	.	.	.
COC(=O)CSc1nc2nc(C)cc(C)n2n1	-84.7	.	.	.
COc1cc(/C=N/NC(N)=O)cc(Br)c1OCc1ccc(C)cc1	?	.	.	.
CCCCc1nc2c(c3c1C[C@H](C)OC3)CN(C(=O)N[C@H](C(=O)OC)C(C)C)CC2	/	.	/	.[11.4 µM]
Cc1cc(C)n2nc(SCN3C(=O)c4ccccc4C3=O)nc2n1	.	12.6µM	.	.
N[C@@H](Cc1[nH]nc2ccccc12)C(=O)O	/	.	/	.[11.4 µM]
O=C(c1cc(N2C(=O)C3C4CCC(C4)C3C2=O)ccc1Cl)N1CCN(c2ccc(F)cc2)CC1 (stereo unspecified)	.	.	.	.
O=C(COc1ccccc1)N1CCN=C1c1ccccc1	.	.	.	.
SMILES	PNC inhibitor	IMPase Li cell	IMPase inh	12-hLO inh
Cc1cc2nc(-c3ccc(SCC(=O)NC(C)C)nc3)[nH]c2cc1C	/	.	/	/
O=S(=O)(Cc1ccccc1)N1CCn2c(nc3ccccc32)C1	-87.1	.	.	.
CCC(=O)NC(=S)Nc1ccc(-c2nc3ccccc3s2)cc1	.	11.2µM	.	.
COC(=O)c1ccc(NC(=S)NC(=O)c2c(Cl)cnn2C)cc1	.	.	/	.
Cc1cc2c(=O)n(CC(=O)N3CCN(c4ccccc4)CC3)cnc2s1	-122	.	.	.
COc1cc(Cl)cc(/C=C/c2ccc3ccccc3n2)c1OC(C)=O	-101	.	/	.
CC(C)c1ccc(NC(=O)CCNS(=O)(=O)c2cccc3nonc23)cc1	-100	.	.	.
Cc1ccc(C(=O)NC(=S)Nc2ccccc2C(F)(F)F)cc1C	.	.	.	22µM
O=C(c1cc(N2C(=O)C3C4CCC(C4)C3C2=O)ccc1Cl)N1CCN(c2ccccc2F)CC1 (stereo unspecified)	-119	.	.	.
COCCOC(=O)c1c(C)oc2ccc(OC(=O)c3ccco3)cc12	.	.	/	.
CN(C)CCNc1cnn(-c2ccccc2)c(=O)c1Cl	/	.	/	/
Cc1ccccc1C=Nc1ccccc1C(N)=O	-86.0	.	/	.
CCn1c(/C=C/Nc2ccccc2)[n+](CC)c2cc(Cl)c(Cl)cc21	-96	.	/	.
Cc1occc1C(=O)NN=C1C2CC3CC(C2)CC1C3	-100	.	?	.
O=C(O)C1CC=CCC1C(=O)N1CCN(c2nc(-c3ccccc3)c3ccccc3n2)CC1 (stereo unspecified)	.	.	.	.
Cc1ccc(N)c2c1OCCC2=O	-117.9	.	/	.
O=C(c1ccc(F)cc1)N1CCN=C1c1ccccc1	-96	.	/	.
COCCCNC(=O)COc1ccc(Br)cc1Cl	-89.8	.	/	.
CCOC(=O)c1cnc(N(C)C)nc1SC(=N)N	/	.	/	.[11.4 µM]
CC(C)NS(=O)(=O)c1ccc(CCC(=O)N2CCc3ccccc3C2)cc1	/	.	/	/
O=C(c1cc(C(F)(F)F)cc(C(F)(F)F)c1)N1CCC2(CCCN(Cc3ccccc3)C2)CC1	/	.	/	.
Cc1cc(NS(=O)(=O)c2ccc(NC(=O)CCCC(=O)O)cc2)nc(C)n1	-88	.	?	.
O=C(C1CCN(S(=O)(=O)c2ccc(Br)s2)CC1)N1CCN(c2cccc(Cl)c2)CC1	/	/	.	/
Cc1ccnc(NC(=O)c2cc(-n3cnnc3)ccc2Cl)c1	-100	.	.	.
CC(=O)OCC1OC(n2c(Br)nc3c(=O)[nH]c(N)nc32)C(OC(C)=O)C1OC(C)=O (stereo unspecified)	/	.	/	.
SMILES	PNC inhibitor	IMPase Li cell	IMPase inh	12-hLO inh
Cc1ccc(-c2cc(C(=O)OCC(=O)c3ccccc3)c3cccc(Cl)c3n2)cc1	/	/	.	/
CCN(CC)CCCNc1nc2ccccc2[nH]1	.	.	.	.
COCCCn1c(N)c(-c2nc3ccccc3n2C)c2nc3ccccc3nc21	.	?	.	.
Cc1cc(C(=O)O)cc(S(=O)(=O)N2CCOCC2)c1C	-87	.	.[1.84 µM]	.
CCOC(=O)c1sc2nc(C)nc(SCC(=O)NC3CCS(=O)(=O)C3)c2c1C (stereo unspecified)	/	12.6µM	/	/
c1ccc(-c2nnc(OCc3cccnc3)c3ccccc23)cc1	/	.	/	/
Cc1occc1C(=O)NC(C)C12CC3CC(CC(C3)C1)C2 (stereo unspecified)	/	.	/	/
COC(=O)c1cc(NC(=O)c2c(Cl)cnn2C)cc(C(=O)OC)c1	-100.8	.	/	.
COC(=O)N1CCC[C@@]2(CCN(c3ccccc3)C2)C1	/	.	/	.
O=C(Cn1nnc(-c2ccc(OCc3ccccc3F)cc2)n1)N1CCOCC1	-102.3	.	.	.
COc1ccc(C2C(C(=O)c3sc(C)nc3C)=C(O)C(=O)N2CCN(C)C)cc1OC (stereo unspecified)	-122	.	.	.
